For the assay, the system named is HL-60(TB) leukemia. The assay can be described thus: NCI-60 one-dose screen, 48 h (100 = growth as untreated, 0 = no growth, -100 = all killed). Conditions: 10 µM unless noted.

This is part of a sample that, as a whole, favours compounds with a hit. Of some 83,000 tested, about 20% had one in any assay.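 In brief: 96-well plates, 48 h treatment, single concentration, percent growth endpoint.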 A number with no mark means an inactive call. Active and inactive are the calls of the source. Rule for the calls: active = growth percent below 10; inactive = the rest.

On to `CCC1=CCC[C@@]2(C)CCC[C@@]3(C)CCCC(C)(C)[C@]1([O-])[O+]32`, for which the growth is 107%.
The same measure for `O=c1[nH]c2c3ccncc3cc(-c3cccc(Cl)c3)c2c2cnccc12`: 17.6%; for `CCOC(=O)c1c(C)nn(CC(O)c2ccccc2)c1NC(=O)Nc1cccc(F)c1` (stereo not given): 107%; for `CCCCCCCCCCCC[n+]1ccc2ccccc2c1`: -53.4% (active).
The same measure for `c1cc(OCCN2CCCCC2)ccc1CNc1ccc2nc(CCC3CCCCC3)[nH]c2c1`: -31.6% (active); for `O=C(CCCCCCCCC(=O)N/N=C\c1cc(Cl)ccc1O)N/N=C\c1cc(Cl)ccc1O`: 9.81% (active); for `COc1ccc(CNc2c3ccccc3nc3ccccc23)cc1OC`: 12.7%.
As for `c1ccc(C2CCCCC2)c(OCCCCCN2CCNCC2)c1`, the figure is 28.2%.
Consider `COc1ccc(/C(C)=C(\c2ccc(Cl)cc2)c2ccc(OCCN3CCCC3)cc2)cc1F`, for which the growth was 0.205% (active).
Consider `O=c1oc2ccc(Cl)cc2cc1-c1cs/c(=N/N=C\c2ccc(Cl)cc2)n1/N=C/c1ccc(Cl)cc1`, for which the growth was 95.1%.
The same measure for `CCOC(=O)CC1CSC(N/N=C/c2ccc(O)cc2)=N1` (stereo not given): 97.6%.
As to `C=CC(=O)N[C@H](/C=C/C(=O)OCC)Cc1ccc(-c2cc(Cl)cc(Cl)c2)cc1`, the growth is 76.5%.
As for `CNc1ccc(Nc2ccc(S(=O)(=O)O)cc2)c2c1C(=O)c1ccccc1C2=O`, the growth was 120%.
In the case of `CCCCCCCCCCCCCC`, the growth was 87%.
The same measure for `Cc1nc(N)sc1C(=O)NCCO`: 167%; for `COc1ccc(-c2cc(/C=C/C(=O)c3cc(OC)c(OC)c(OC)c3)[nH]n2)cc1OC`: -22.9% (active); for `CCCCCCC12CCC(=O)N1CCc1cncn12` (stereo not given): 85.4%.
`O=C1C(Cl)=C(SC2=NCCN2)C(=O)c2ccccc21`: the growth is 81.4%.
The same measure for `CCOC(=O)CC1CSC(N/N=C(/C)c2cccc(C(F)(F)F)c2)=N1` (stereo not given): 101%; for `O=C1CC[C@@H](C(=O)N[C@H]2CSSC[C@@H](C(=O)NCCc3ccccc3)NC(=O)[C@H](Cc3ccccc3)NC(=O)[C@@H]3CCCN3C(=O)[C@@H]3CCCN3C2=O)N1`: 76.3%; for `CSc1nc2ncc([N+](=O)[O-])c(=O)n2[nH]1`: 106%.
As for `Nc1ccc2ccccc2c1-c1c(N)ccc2ccccc12`, the figure is 2.94% (active).
As for `COc1ccc(CNCCN2C(=O)c3ccc4c5c(ccc(c35)C2=O)C(=O)N(CCNCc2ccc(OC)c(OC)c2OC)C4=O)c(OC)c1OC`, the figure is -43.2% (active); as for `c1ccc(COc2ccc(Nc3ncnc4c3cnn4-c3ccccc3)cc2)cc1`, 99.8%; as for `COc1cccc2cc(N(C)c3nc(C)nc4c3CCC4)ccc12`, -8.85% (active).
`O=C(NCCOCCOCCNc1cccc2c1C(=O)N(C1CCCNC1=O)C2=O)c1cc2c(o1)C(=O)c1ccccc1C2=O` (stereo not given): the growth was -1.81% (active).
Consider `O=C1N(C[P+](c2ccccc2)(c2ccccc2)c2ccccc2)CCCN1C[P+](c1ccccc1)(c1ccccc1)c1ccccc1`, for which the growth is 62.9%.
The same measure for `Cc1ccccc1C(c1ccccc1)c1ccccc1C`: 88.4%; for `N#CC[C@H](C1CCCC1)n1cc(-c2ncnc3[nH]ccc23)cn1`: 97.7%.
The same measure for `COc1cccc2c1O/C(=C\c1ncc([N+](=O)[O-])n1C)C2=O`: -14.8% (active); for `O=C1CCCN1C1CCN2CCCc3cccc1c32` (stereo not given): 92.7%.
As for `COC12C=C/C(=C(/C(=O)OCc3ccccn3)C(=O)CCCCCCCCC3(OC)C=C/C(=C(/C(=O)OCc4ccccn4)C(=O)CCCCCCCC1)O3)O2`, the figure is -19% (active); as for `O=C(NC1CCN(Cc2ccccc2)CC1)c1cc(-c2ccncc2)nc2ccc(Cl)cc12`, 15.2%; as for `O=[N+]([O-])c1ccc(Oc2cc(Cl)c(Cl)cc2Cl)c(C(F)(F)F)c1`, 104%.
With `CCCCCCCC/C=C\CCCCCCCCOc1ccc(CC(=O)NCC[N+]2(C)CCOCC2)cc1`, the growth was -14% (active).
The same measure for `Cc1onc(-c2c(F)cccc2Cl)c1-c1ncc(-c2ccc(Br)cc2)o1`: 37.5%; for `C#Cc1cccc(NC(=O)c2ccc(Cl)cc2Cl)c1`: 72.5%; for `COc1ccc(-c2nc(SCCC(C)C)nc(N/N=C\c3ccccc3O)c2C#N)cc1`: 83.6%.
As for `COc1ccc(Cn2cc3c(c2)-c2oncc2CC3)cc1`, the figure is 24.5%.
The same measure for `Cc1nc2sc(C(=O)Nc3cccc4ccccc34)c(N)c2cc1C(=O)/C=C/c1ccccc1`: 4.48% (active); for `O=c1[nH]c(=O)[nH]c(=S)[nH]1`: 102%.
Take `Nc1c(Br)cc(O)c2c1C(=O)c1ccccc1C2=O`: the growth is 41.9%.
Take `COC(=O)C1=Nc2ccc(F)cc2/C1=C/c1sc(=S)[nH]c1O`: the growth is -28.8% (active).
As for `COc1ccc2c(c1)c(-c1nonc1-c1cn(C)c3ccc(OC)cc13)cn2C`, the figure is -1.01% (active); as for `O=S(=O)(CCN1CCOCC1)Nc1cc(-c2ccc3ncnc(Nc4ccc(F)c(Cl)c4)c3c2)cnc1Cl`, 27.3%; as for `Cc1ccc(N=CNN=C(N)N)cc1`, 87.9%.
The same measure for `O=C(NCCN1CCOCC1)OCc1nc2nc(Cl)nc(N3CCOCC3)c2[nH]1`: -54% (active); for `Cc1ccc(-c2nc3nc(-c4ccccc4)nc(N4CCN(S(=O)(=O)c5ccccc5)CC4)c3o2)cc1`: 107%.
On to `O=S(=O)(NCl)c1ccccc1`, for which the growth was 99.8%.
With `CCOC(=O)C1=CCC(n2cc(F)c(=O)[nH]c2=O)O1` (stereo not given), the growth is 83.6%.
For the molecule `COc1cc(/C=C\c2cc(/C=C\c3ccc(O)c(OC)c3)n(C(=O)CNc3ccc(Cl)cc3)n2)ccc1O`, the growth is -11.6% (active).
The same measure for `CC1=NOC(=O)/C1=C\c1ccc(O)cc1`: 105%; for `Cc1cc(N2CCN(C)CC2)nc(NCc2cc(Nc3ccnc4cc(Cl)ccc34)ccc2F)n1`: -53.5% (active); for `CCc1cccc(Sc2cc(C(=O)N3Cc4ccc(OCCN(C)C)cc4C3)ccc2O)c1`: 50.3%.
The same measure for `O=C(/C=C\c1cccc([N+](=O)[O-])c1)/C=C/c1cccc([N+](=O)[O-])c1`: 123%; for `Cc1nn(-c2ccccc2)c2nc3c(c(-c4ccc(Cl)cc4)c12)CNC1(CCSCC1)N3`: 72.9%; for `O=C(CSc1nnc(-c2cc(-c3ccccc3)nc3ccccc23)o1)c1ccc(Br)cc1`: 99.4%.
With `CC(CC(=O)c1ccccc1)c1ccccc1` (stereo not given), the growth was 102%.
Regarding `CC1(C(=O)O)CCC(N)(C(=O)O)C1(C)C` (stereo not given), the growth is 101%.
Consider `C=C1C(=O)O[C@H]2[C@H]1CC/C(COC(=O)NCc1ccc(OC)c(OC)c1)=C\CC[C@@]1(C)O[C@@H]21`, for which the growth was 35.8%.
The same measure for `COc1ccc(-n2c(C(O)c3ccccc3)nn(CN3CCOCC3)c2=S)cc1` (stereo not given): 126%; for `CNC(C)[C@H]1CCC2C3CC=C4C(=O)[C@@H](NC(=O)C=C(C)C)CC[C@]4(C)C3CC[C@@]21C` (stereo not given in full): -67% (active).
As for `Nc1n[nH]c2cccc(C#Cc3cccc(NC(=O)c4cc(F)cc(C(F)(F)F)c4)c3)c12`, the growth was 37.7%.
As for `COc1cc2cc3cc4cc(OC)c(OC)cc4c(C)[n+]3cc2cc1OC` (tested in a mixture with another compound), the figure is 33%; as for `COC(=O)N[C@H]1CCc2cc(OC)c(OC)c(OC)c2-c2ccc(SC)c(=O)cc21`, -45.4% (active).
Turning to `Cc1ccc(N)cc1F`, the growth is 120%.
As for `CNc1nc2c(s1)C(c1cccc(F)c1)CC(=O)N2` (stereo not given), the figure is 97.5%.
The same measure for `CC(=O)Oc1ccc(C2OC(c3ccc4ccccc4c3OC(C)=O)=NN2C(C)=O)c(OC(C)=O)c1` (stereo not given): -30.7% (active); for `CN1CCN(Cc2ccc(NC(=O)c3cncc(C#Cc4cnc5cccnn45)c3)cc2C(F)(F)F)CC1`: -37.9% (active); for `Cc1ccc(-c2nc3nc(-c4ccccc4)nc(N4CCCN(S(C)(=O)=O)CC4)c3o2)cc1`: 99.6%.
The same measure for `CN=c1ccc2nc3ccc(N)cc3sc-2c1`: -27.1% (active); for `CCOC(=O)c1c(C)n2c(=O)cc(C)c3c(OC(C)=O)c(OC(C)=O)cc1c32`: 0.923% (active); for `CSc1ccccc1C#C/C=C\C#Cc1ccccc1N1CCCC1=O`: -33.4% (active).
With `COC(=O)c1cc(Cl)cc([N+](=O)[O-])c1O`, the growth was 18.8%.
The same measure for `COc1ccc(/C=N/C2=C(C#N)C(c3ccccc3)c3c(ccc4ccccc34)O2)cc1` (stereo not given): -18.1% (active).
The same measure for `O=c1c2cc(F)ccc2sc2c(N3CCNCC3)nc3ccccc3c12`: -52% (active).
The same measure for `C=C(C)[C@@H]1CC[C@]2(C(=O)N3CCN(C)CC3)CC[C@]3(C)[C@H](CC[C@@H]4[C@@]5(C)CC[C@H](OCCC#N)C(C)(C)[C@@H]5CC[C@]43C)[C@@H]12`: 73.8%; for `Cc1cc(Cl)ccc1Nc1nc(C(F)(F)F)ccc1C(=O)N/N=C/c1ccc([N+](=O)[O-])cc1`: -24.1% (active).
In the case of `Cc1ccccc1-n1c(C)nc2cc(NC(=O)c3ccc(Cl)cc3)ccc2c1=O`, the growth was 64.5%.
The same measure for `NS(=O)(=O)c1ccc(Nc2nc3n[nH]c(Nc4ccccc4)c3c(=O)[nH]2)cc1`: 101%.
As to `COc1cc(-c2nn(-c3cccc(NC(=O)CCNc4ccc(N5CCOCC5)cc4)c3)cc2-c2ccncc2)ccc1Cl`, the growth is 8.36% (active).
With `C=C(c1ccc(OC)c(/C=C/C(=O)c2cc(OC)c(OC)c(OC)c2)c1)c1cc(OC)c(OC)c(OC)c1`, the growth is 12.8%.
The same measure for `Nc1nc2ccccc2c2c(=O)c3ccc(Cl)cc3sc12`: 92.1%.
On to `O=[N+]([O-])c1ccc(N=Nc2c(Cl)cc(O)cc2Cl)cc1`, for which the growth was -31.9% (active).
The same measure for `O=C(/C=C/c1ccc(C(F)(F)F)cc1)c1ccc(Nc2nc(NCCO)nc(NCCO)n2)cc1`: 88.5%.

These data come from PubChem BioAssay (NCI).
